# Assay results as given in paper PMC8384837, “Expanding the binding specificity for RNA recognition by a PUF domain”.
# Key:
# Assay in all cases: yeast three-hybrid, YBZ-1, SC-Leu-His + 0.5 mM 3-AT, 4 days
# Conditions in all cases: tags: N-Gal4 AD-HA kept; label: inside an RPR1-promoter hybrid RNA with tandem MS2 sites; ssRNA
# PUM1 PUF domain R4-ARS = PUM1 PUF domain R4-ARS (Homo sapiens, UniProt Q14671 828-1176, N971A;H972R;Q975S)
# Outline: (§1)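 The interaction score is the log change in variant frequency from input to selection. Scores were computed in log2 with a pseudocount of 1 for absent variants, using Illumina sequencing of PCR-amplified repeat regions. The input came from four days on SC-Leu and the selection from four days on SC-Leu-His + 0.5 mM 3-AT. The cells were strain YBZ-1 (LexA–MS2 coat fusion, HIS3 reporter) co-expressing Pumilio-1 PUF domain libraries and matching RNA elements from a centromeric plasmid.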
# PUM1 PUF domain R4-CPG = PUM1 PUF domain R4-CPG (Homo sapiens, UniProt Q14671 828-1176, N971C;H972P;Q975G)
# PUM1 PUF domain R4-CPG, sequence (Q14671 828-1176 N971C/H972P/Q975G): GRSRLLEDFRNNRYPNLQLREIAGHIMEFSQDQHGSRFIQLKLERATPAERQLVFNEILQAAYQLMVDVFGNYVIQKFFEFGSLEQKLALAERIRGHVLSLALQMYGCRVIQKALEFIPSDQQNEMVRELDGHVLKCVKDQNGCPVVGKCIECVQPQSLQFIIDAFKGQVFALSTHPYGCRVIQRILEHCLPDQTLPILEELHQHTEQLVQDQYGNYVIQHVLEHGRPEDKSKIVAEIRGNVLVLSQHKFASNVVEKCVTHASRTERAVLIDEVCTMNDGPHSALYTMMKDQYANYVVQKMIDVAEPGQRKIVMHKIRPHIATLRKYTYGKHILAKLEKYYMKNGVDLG
# Outline: as §1
# PUM1 PUF domain R3-SPW = PUM1 PUF domain R3-SPW (Homo sapiens, UniProt Q14671 828-1176, C935S;R936P;Q939W)
# PUM1 PUF domain R3-SPW, sequence (Q14671 828-1176 C935S/R936P/Q939W): as the sequence (Q14671 828-1176 N971C/H972P/Q975G) above, with C108S, R109P, Q112W, C144N, P145H, G148Q counted along it
# Outline: as §1
# PUM1 PUF domain R8-YYR = PUM1 PUF domain R8-YYR (Homo sapiens, UniProt Q14671 828-1176, N1122Y;Q1126R)
# PUM1 PUF domain R8-YYR, sequence (Q14671 828-1176 N1122Y/Q1126R): as the sequence (Q14671 828-1176 N971C/H972P/Q975G) above, with C144N, P145H, G148Q, N295Y, Q299R counted along it
# Outline: as §1
# PUM1 PUF domain R3-SPD = PUM1 PUF domain R3-SPD (Homo sapiens, UniProt Q14671 828-1176, C935S;R936P;Q939D)
# PUM1 PUF domain R3-SPD, sequence (Q14671 828-1176 C935S/R936P/Q939D): as the sequence (Q14671 828-1176 N971C/H972P/Q975G) above, with C108S, R109P, Q112D, C144N, P145H, G148Q counted along it
# Outline: as §1
# PUM1 PUF domain R5-ERC = PUM1 PUF domain R5-ERC (Homo sapiens, UniProt Q14671 828-1176, C1007E;Q1011C)
# PUM1 PUF domain R5-ERC, sequence (Q14671 828-1176 C1007E/Q1011C): as the sequence (Q14671 828-1176 N971C/H972P/Q975G) above, with C144N, P145H, G148Q, C180E, Q184C counted along it
# Outline: as §1
# PUM1 PUF domain R5-LHG = PUM1 PUF domain R5-LHG (Homo sapiens, UniProt Q14671 828-1176, C1007L;R1008H;Q1011G)
# PUM1 PUF domain R5-LHG, sequence (Q14671 828-1176 C1007L/R1008H/Q1011G): as the sequence (Q14671 828-1176 N971C/H972P/Q975G) above, with C144N, P145H, G148Q, C180L, R181H, Q184G counted along it
# Outline: as §1
# PUM1 PUF domain R3-RTF = PUM1 PUF domain R3-RTF (Homo sapiens, UniProt Q14671 828-1176, C935R;R936T;Q939F)
# PUM1 PUF domain R3-RTF, sequence (Q14671 828-1176 C935R/R936T/Q939F): as the sequence (Q14671 828-1176 N971C/H972P/Q975G) above, with C108R, R109T, Q112F, C144N, P145H, G148Q counted along it
# Outline: as §1
# PUM1 PUF domain R5-KTL = PUM1 PUF domain R5-KTL (Homo sapiens, UniProt Q14671 828-1176, C1007K;R1008T;Q1011L)
# PUM1 PUF domain R5-KTL, sequence (Q14671 828-1176 C1007K/R1008T/Q1011L): as the sequence (Q14671 828-1176 N971C/H972P/Q975G) above, with C144N, P145H, G148Q, C180K, R181T, Q184L counted along it
# Outline: as §1
# PUM1 PUF domain R5-KRD = PUM1 PUF domain R5-KRD (Homo sapiens, UniProt Q14671 828-1176, C1007K;Q1011D)
# PUM1 PUF domain R5-KRD, sequence (Q14671 828-1176 C1007K/Q1011D): as the sequence (Q14671 828-1176 N971C/H972P/Q975G) above, with C144N, P145H, G148Q, C180K, Q184D counted along it
# Outline: as §1
# PUM1 PUF domain R5-KQV = PUM1 PUF domain R5-KQV (Homo sapiens, UniProt Q14671 828-1176, C1007K;R1008Q;Q1011V)
# PUM1 PUF domain R5-KQV, sequence (Q14671 828-1176 C1007K/R1008Q/Q1011V): as the sequence (Q14671 828-1176 N971C/H972P/Q975G) above, with C144N, P145H, G148Q, C180K, R181Q, Q184V counted along it
# Outline: as §1
# PUM1 PUF domain R5-LWV = PUM1 PUF domain R5-LWV (Homo sapiens, UniProt Q14671 828-1176, C1007L;R1008W;Q1011V)
# PUM1 PUF domain R5-LWV, sequence (Q14671 828-1176 C1007L/R1008W/Q1011V): as the sequence (Q14671 828-1176 N971C/H972P/Q975G) above, with C144N, P145H, G148Q, C180L, R181W, Q184V counted along it
# Outline: as §1
# PUM1 PUF domain R7-RGL = PUM1 PUF domain R7-RGL (Homo sapiens, UniProt Q14671 828-1176, S1079R;N1080G;E1083L)
# PUM1 PUF domain R7-RGL, sequence (Q14671 828-1176 S1079R/N1080G/E1083L): as the sequence (Q14671 828-1176 N971C/H972P/Q975G) above, with C144N, P145H, G148Q, S252R, N253G, E256L counted along it
# Outline: as §1
# PUM1 PUF domain R7-TPG = PUM1 PUF domain R7-TPG (Homo sapiens, UniProt Q14671 828-1176, S1079T;N1080P;E1083G)
# PUM1 PUF domain R7-TPG, sequence (Q14671 828-1176 S1079T/N1080P/E1083G): as the sequence (Q14671 828-1176 N971C/H972P/Q975G) above, with C144N, P145H, G148Q, S252T, N253P, E256G counted along it
# Outline: as §1
# PUM1 PUF domain R7-GIV = PUM1 PUF domain R7-GIV (Homo sapiens, UniProt Q14671 828-1176, S1079G;N1080I;E1083V)
# PUM1 PUF domain R7-GIV, sequence (Q14671 828-1176 S1079G/N1080I/E1083V): as the sequence (Q14671 828-1176 N971C/H972P/Q975G) above, with C144N, P145H, G148Q, S252G, N253I, E256V counted along it
# Outline: as §1
# PUM1 PUF domain R1-RLT = PUM1 PUF domain R1-RLT (Homo sapiens, UniProt Q14671 828-1176, S863R;R864L;Q867T)
# PUM1 PUF domain R1-RLT, sequence (Q14671 828-1176 S863R/R864L/Q867T): as the sequence (Q14671 828-1176 N971C/H972P/Q975G) above, with S36R, R37L, Q40T, C144N, P145H, G148Q counted along it
# Outline: as §1
# PUM1 PUF domain R8-PWY = PUM1 PUF domain R8-PWY (Homo sapiens, UniProt Q14671 828-1176, N1122P;Y1123W;Q1126Y)
# PUM1 PUF domain R8-PWY, sequence (Q14671 828-1176 N1122P/Y1123W/Q1126Y): as the sequence (Q14671 828-1176 N971C/H972P/Q975G) above, with C144N, P145H, G148Q, N295P, Y296W, Q299Y counted along it
# Outline: as §1
# PUM1 PUF domain R8-SYN = PUM1 PUF domain R8-SYN (Homo sapiens, UniProt Q14671 828-1176, N1122S;Q1126N)
# PUM1 PUF domain R8-SYN, sequence (Q14671 828-1176 N1122S/Q1126N): as the sequence (Q14671 828-1176 N971C/H972P/Q975G) above, with C144N, P145H, G148Q, N295S, Q299N counted along it
# Outline: as §1
# PUM1 PUF domain R4-ARS, sequence (Q14671 828-1176 N971A/H972R/Q975S): as the sequence (Q14671 828-1176 N971C/H972P/Q975G) above, with C144A, P145R, G148S counted along it
sequence,measurement,setting,value
GGCUAGAACUAGUGGAUCCCCCGGCGCCCGGCGGCUCGAGCCCGGGUAAGUGUAAAUAGUCUGCAUGCCGCCGGGCGCCAUGCCUGCAGGUCGACUCUAGAAAACAUG,binding signal,PUM1 PUF domain R4-ARS,4.61 log2 enrichment (interaction score)
same,binding signal,PUM1 PUF domain R4-CPG,4.34 log2 enrichment (interaction score)
same,binding signal,PUM1 PUF domain R3-SPW,3.13 log2 enrichment (interaction score)
same,binding signal,PUM1 PUF domain R8-YYR,5.34 log2 enrichment (interaction score)
same,binding signal,PUM1 PUF domain R3-SPD,3.36 log2 enrichment (interaction score)
same,binding signal,PUM1 PUF domain R5-ERC,2.93 log2 enrichment (interaction score)
same,binding signal,PUM1 PUF domain R5-LHG,2.63 log2 enrichment (interaction score)
GGCUAGAACUAGUGGAUCCCCCGGCGCCCGGCGGCUCGAGCCCGGGUAAGUGUAAUUAGUCUGCAUGCCGCCGGGCGCCAUGCCUGCAGGUCGACUCUAGAAAACAUG,binding signal,PUM1 PUF domain R3-RTF,2.83 log2 enrichment (interaction score)
GGCUAGAACUAGUGGAUCCCCCGGCGCCCGGCGGCUCGAGCCCGGGUAAGUGUACAUAGUCUGCAUGCCGCCGGGCGCCAUGCCUGCAGGUCGACUCUAGAAAACAUG,binding signal,PUM1 PUF domain R4-ARS,3.28 log2 enrichment (interaction score)
same,binding signal,PUM1 PUF domain R4-CPG,2.44 log2 enrichment (interaction score)
GGCUAGAACUAGUGGAUCCCCCGGCGCCCGGCGGCUCGAGCCCGGGUAAGUGUUAAUAGUCUGCAUGCCGCCGGGCGCCAUGCCUGCAGGUCGACUCUAGAAAACAUG,binding signal,PUM1 PUF domain R5-KTL,1.72 log2 enrichment (interaction score)
same,binding signal,PUM1 PUF domain R5-KRD,4.94 log2 enrichment (interaction score)
same,binding signal,PUM1 PUF domain R5-KQV,2.42 log2 enrichment (interaction score)
same,binding signal,PUM1 PUF domain R5-LWV,2.42 log2 enrichment (interaction score)
GGCUAGAACUAGUGGAUCCCCCGGCGCCCGGCGGCUCGAGCCCGGGUAAGUUUAAAUAGUCUGCAUGCCGCCGGGCGCCAUGCCUGCAGGUCGACUCUAGAAAACAUG,binding signal,PUM1 PUF domain R7-RGL,3.07 log2 enrichment (interaction score)
same,binding signal,PUM1 PUF domain R7-TPG,4.42 log2 enrichment (interaction score)
same,binding signal,PUM1 PUF domain R7-GIV,2.42 log2 enrichment (interaction score)
GGCUAGAACUAGUGGAUCCCCCGGCGCCCGGCGGCUCGAGCCCGGGUAAGUGUAAAUCGUCUGCAUGCCGCCGGGCGCCAUGCCUGCAGGUCGACUCUAGAAAACAUG,binding signal,PUM1 PUF domain R1-RLT,4.76 log2 enrichment (interaction score)
GGCUAGAACUAGUGGAUCCCCCGGCGCCCGGCGGCUCGAGCCCGGGUAAGCGUAAAUAGUCUGCAUGCCGCCGGGCGCCAUGCCUGCAGGUCGACUCUAGAAAACAUG,binding signal,PUM1 PUF domain R8-PWY,2.57 log2 enrichment (interaction score)
same,binding signal,PUM1 PUF domain R8-YYR,5.94 log2 enrichment (interaction score)
same,binding signal,PUM1 PUF domain R8-SYN,2.66 log2 enrichment (interaction score)
